Experimental data from PMC7862700, “An all-to-all approach to the identification of sequence-specific readers for epigenetic DNA modifications on cytosine”.

Experiments:
Assay in all cases: DAPPL (digital affinity profiling via proximity ligation, sequencing); 10 mM Tris-HCl pH 7.5, 50 mM NaCl, 1 mM DTT, 4% glycerol, room temperature, 30 min; GST-TFs on glutathione beads, 16-mer random dsDNA library, 0.1% formaldehyde crosslink after washing; high values mean tight binding
Settings in all cases: protein: recombinant; tags: N-terminal GST; dsDNA, one strand shown
FLI1 = target: T1, FLI1 (Homo sapiens, UniProt Q01543 1-452)
T1 sequence: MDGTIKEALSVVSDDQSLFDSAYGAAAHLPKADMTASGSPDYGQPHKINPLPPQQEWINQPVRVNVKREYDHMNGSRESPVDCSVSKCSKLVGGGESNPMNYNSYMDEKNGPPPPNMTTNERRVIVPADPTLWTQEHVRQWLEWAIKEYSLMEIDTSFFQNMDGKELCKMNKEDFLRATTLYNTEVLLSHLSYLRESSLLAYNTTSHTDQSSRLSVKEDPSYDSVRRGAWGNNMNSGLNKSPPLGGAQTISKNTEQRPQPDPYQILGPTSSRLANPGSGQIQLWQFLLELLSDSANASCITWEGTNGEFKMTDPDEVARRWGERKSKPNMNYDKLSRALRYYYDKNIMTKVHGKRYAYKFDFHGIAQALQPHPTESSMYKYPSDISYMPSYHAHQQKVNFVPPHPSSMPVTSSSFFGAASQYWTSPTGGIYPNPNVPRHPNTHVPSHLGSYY
Method in brief: (§1)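 Binding signal is each hexamer's read frequency for a factor divided by its frequency in the tag-only sample. The factors were GST-fused human transcription factors from yeast, captured on glutathione beads, DNA-barcoded and pooled with that sample. Pools were incubated with 200 nmole of a random double-stranded 16-mer DNA library in Tris/NaCl/DTT/glycerol buffer at room temperature for 30 min, then washed, crosslinked with 0.1% formaldehyde, proximity-ligated with BsaI/T4 ligase (1 h, 37 °C), PCR-amplified and sequenced on an Illumina NextSeq500.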

ELK1 = target: T2, ELK1 (Homo sapiens, UniProt P19419 1-428)
T2 sequence: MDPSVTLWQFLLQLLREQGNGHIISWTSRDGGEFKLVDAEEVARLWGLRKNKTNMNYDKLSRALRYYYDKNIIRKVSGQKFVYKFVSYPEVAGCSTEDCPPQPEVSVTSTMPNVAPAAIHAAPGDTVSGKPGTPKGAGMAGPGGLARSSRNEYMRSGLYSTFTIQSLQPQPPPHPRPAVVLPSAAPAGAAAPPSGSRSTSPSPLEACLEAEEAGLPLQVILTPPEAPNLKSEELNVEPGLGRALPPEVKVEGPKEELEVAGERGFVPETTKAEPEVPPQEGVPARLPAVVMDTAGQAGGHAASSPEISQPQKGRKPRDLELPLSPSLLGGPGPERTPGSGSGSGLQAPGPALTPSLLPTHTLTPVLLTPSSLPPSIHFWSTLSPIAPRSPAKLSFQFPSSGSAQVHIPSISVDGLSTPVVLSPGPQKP
Method in brief: as §1

GABPA = target: T3, GABPA (Homo sapiens, UniProt Q06546 1-454)
T3 sequence: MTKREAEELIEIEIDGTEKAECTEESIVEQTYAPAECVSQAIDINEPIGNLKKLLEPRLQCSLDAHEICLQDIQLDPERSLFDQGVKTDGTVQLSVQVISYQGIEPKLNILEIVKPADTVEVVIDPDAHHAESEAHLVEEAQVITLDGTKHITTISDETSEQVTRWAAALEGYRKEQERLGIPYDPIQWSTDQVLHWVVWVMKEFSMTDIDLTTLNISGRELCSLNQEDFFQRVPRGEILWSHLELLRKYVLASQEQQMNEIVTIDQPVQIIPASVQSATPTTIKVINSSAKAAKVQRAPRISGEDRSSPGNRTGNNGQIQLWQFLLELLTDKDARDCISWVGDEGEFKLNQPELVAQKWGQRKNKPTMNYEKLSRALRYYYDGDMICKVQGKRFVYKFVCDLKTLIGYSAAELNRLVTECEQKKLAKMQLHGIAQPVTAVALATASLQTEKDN
Method in brief: as §1

ERG = target: T4, ERG (Homo sapiens, UniProt P11308 1-479)
T4 sequence: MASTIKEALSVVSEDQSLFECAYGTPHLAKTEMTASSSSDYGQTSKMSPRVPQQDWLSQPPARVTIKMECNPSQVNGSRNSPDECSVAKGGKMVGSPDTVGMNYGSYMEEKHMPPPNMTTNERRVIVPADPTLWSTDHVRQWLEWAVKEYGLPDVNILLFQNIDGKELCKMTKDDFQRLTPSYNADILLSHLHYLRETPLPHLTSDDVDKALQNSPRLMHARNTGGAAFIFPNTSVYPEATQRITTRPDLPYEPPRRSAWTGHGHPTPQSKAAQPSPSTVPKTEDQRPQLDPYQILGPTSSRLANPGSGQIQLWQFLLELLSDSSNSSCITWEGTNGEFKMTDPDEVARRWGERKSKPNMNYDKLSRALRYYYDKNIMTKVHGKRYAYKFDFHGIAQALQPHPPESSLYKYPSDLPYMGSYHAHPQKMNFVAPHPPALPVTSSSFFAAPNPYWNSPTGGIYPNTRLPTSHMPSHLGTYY
Method in brief: as §1

ELF1 = ELF1 (Homo sapiens, UniProt P32519 1-619)
Method in brief: as §1

EHF = target: T5, EHF (Homo sapiens, UniProt Q9NZC4 1-300)
T5 sequence: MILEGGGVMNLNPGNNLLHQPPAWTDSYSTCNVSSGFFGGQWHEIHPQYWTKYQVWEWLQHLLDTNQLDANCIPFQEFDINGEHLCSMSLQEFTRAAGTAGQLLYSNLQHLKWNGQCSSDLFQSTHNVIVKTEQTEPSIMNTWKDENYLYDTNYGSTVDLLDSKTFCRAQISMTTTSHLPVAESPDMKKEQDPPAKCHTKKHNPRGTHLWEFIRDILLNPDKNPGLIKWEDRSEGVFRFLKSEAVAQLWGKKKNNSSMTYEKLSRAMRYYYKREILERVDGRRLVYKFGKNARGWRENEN
Method in brief: as §1

SPI1 = SPI1 (Homo sapiens, UniProt P17947 1-270)
Method in brief: as §1

SPIB = SPIB (Homo sapiens, UniProt Q01892 1-262)
Method in brief: as §1

ELK3 = target: T6, ELK3 (Homo sapiens, UniProt P41970 1-407)
T6 sequence: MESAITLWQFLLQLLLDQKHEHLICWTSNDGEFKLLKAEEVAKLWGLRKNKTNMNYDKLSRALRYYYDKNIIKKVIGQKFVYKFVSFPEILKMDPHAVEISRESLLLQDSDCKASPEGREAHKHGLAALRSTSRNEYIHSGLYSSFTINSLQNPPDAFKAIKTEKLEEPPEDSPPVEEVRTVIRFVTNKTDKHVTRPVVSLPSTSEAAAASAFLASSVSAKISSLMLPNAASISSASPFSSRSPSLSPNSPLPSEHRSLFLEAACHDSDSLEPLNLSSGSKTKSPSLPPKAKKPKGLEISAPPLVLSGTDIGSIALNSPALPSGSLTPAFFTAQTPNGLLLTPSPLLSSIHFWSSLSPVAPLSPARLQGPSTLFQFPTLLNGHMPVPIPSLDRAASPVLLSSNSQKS
Method in brief: as §1

Sequence of SPIB (Q01892 whole entry): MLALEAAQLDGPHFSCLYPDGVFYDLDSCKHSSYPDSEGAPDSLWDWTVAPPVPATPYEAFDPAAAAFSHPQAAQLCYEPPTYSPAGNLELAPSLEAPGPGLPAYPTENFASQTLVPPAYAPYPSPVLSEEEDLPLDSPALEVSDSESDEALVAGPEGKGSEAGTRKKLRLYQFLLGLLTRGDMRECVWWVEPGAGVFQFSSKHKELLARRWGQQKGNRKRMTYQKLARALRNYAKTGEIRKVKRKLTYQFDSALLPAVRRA
Sequence of ELF1 (P32519 whole entry): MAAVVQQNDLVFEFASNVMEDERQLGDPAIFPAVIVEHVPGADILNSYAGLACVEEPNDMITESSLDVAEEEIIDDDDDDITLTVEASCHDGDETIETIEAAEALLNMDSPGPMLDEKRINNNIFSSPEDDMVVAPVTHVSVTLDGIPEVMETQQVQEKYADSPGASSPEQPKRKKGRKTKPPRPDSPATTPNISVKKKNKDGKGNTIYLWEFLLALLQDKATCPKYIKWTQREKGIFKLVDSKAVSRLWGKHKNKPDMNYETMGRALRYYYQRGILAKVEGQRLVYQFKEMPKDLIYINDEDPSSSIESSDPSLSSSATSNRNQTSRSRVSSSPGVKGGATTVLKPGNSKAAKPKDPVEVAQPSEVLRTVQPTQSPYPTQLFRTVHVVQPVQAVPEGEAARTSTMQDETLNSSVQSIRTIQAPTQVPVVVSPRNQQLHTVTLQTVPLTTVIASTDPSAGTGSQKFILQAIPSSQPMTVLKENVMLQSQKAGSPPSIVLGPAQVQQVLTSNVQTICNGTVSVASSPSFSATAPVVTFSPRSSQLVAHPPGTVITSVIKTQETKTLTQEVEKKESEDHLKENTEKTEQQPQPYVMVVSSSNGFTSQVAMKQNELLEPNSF

Sequence | binding signal (FLI1) | binding signal (ELK1) | binding signal (GABPA) | binding signal (ERG) | binding signal (ELF1) | binding signal (EHF) | binding signal (SPI1) | binding signal (SPIB) | binding signal (ELK3)
GTACAT | 1.4 fold enrichment (6-mer frequency, TF over GST control) | 1.35 fold enrichment (6-mer frequency, TF over GST control) | 1.17 fold enrichment (6-mer frequency, TF over GST control) | 1.35 fold enrichment (6-mer frequency, TF over GST control) | 1.36 fold enrichment (6-mer frequency, TF over GST control) | 1.26 fold enrichment (6-mer frequency, TF over GST control) | 1.28 fold enrichment (6-mer frequency, TF over GST control) | 1.36 fold enrichment (6-mer frequency, TF over GST control) | 1.44 fold enrichment (6-mer frequency, TF over GST control)
CCATCC | 1.24 fold enrichment (6-mer frequency, TF over GST control) | 1.28 fold enrichment (6-mer frequency, TF over GST control) | 1.23 fold enrichment (6-mer frequency, TF over GST control) | 1.32 fold enrichment (6-mer frequency, TF over GST control) | 1.27 fold enrichment (6-mer frequency, TF over GST control) | 1.27 fold enrichment (6-mer frequency, TF over GST control) | 1.31 fold enrichment (6-mer frequency, TF over GST control) | 1.3 fold enrichment (6-mer frequency, TF over GST control) | 1.41 fold enrichment (6-mer frequency, TF over GST control)
TCCATC | 1.28 fold enrichment (6-mer frequency, TF over GST control) | 1.28 fold enrichment (6-mer frequency, TF over GST control) | 1.15 fold enrichment (6-mer frequency, TF over GST control) | 1.17 fold enrichment (6-mer frequency, TF over GST control) | 1.29 fold enrichment (6-mer frequency, TF over GST control) | 1.2 fold enrichment (6-mer frequency, TF over GST control) | 1.19 fold enrichment (6-mer frequency, TF over GST control) | 1.16 fold enrichment (6-mer frequency, TF over GST control) | 1.28 fold enrichment (6-mer frequency, TF over GST control)
CCTCCG | 1.18 fold enrichment (6-mer frequency, TF over GST control) | 1.55 fold enrichment (6-mer frequency, TF over GST control) | 1.41 fold enrichment (6-mer frequency, TF over GST control) | 1.35 fold enrichment (6-mer frequency, TF over GST control) | 1.32 fold enrichment (6-mer frequency, TF over GST control) | 1.24 fold enrichment (6-mer frequency, TF over GST control) | 1.41 fold enrichment (6-mer frequency, TF over GST control) | 1.48 fold enrichment (6-mer frequency, TF over GST control) | 1.38 fold enrichment (6-mer frequency, TF over GST control)
AGCTCA | 1.07 fold enrichment (6-mer frequency, TF over GST control) | 1.1 fold enrichment (6-mer frequency, TF over GST control) | 1.15 fold enrichment (6-mer frequency, TF over GST control) | 1.08 fold enrichment (6-mer frequency, TF over GST control) | 1.2 fold enrichment (6-mer frequency, TF over GST control) | 1.21 fold enrichment (6-mer frequency, TF over GST control) | 1.06 fold enrichment (6-mer frequency, TF over GST control) | 1.17 fold enrichment (6-mer frequency, TF over GST control) | 1.12 fold enrichment (6-mer frequency, TF over GST control)
TGGTGT | 1.28 fold enrichment (6-mer frequency, TF over GST control) | 1.18 fold enrichment (6-mer frequency, TF over GST control) | 1.35 fold enrichment (6-mer frequency, TF over GST control) | 1.33 fold enrichment (6-mer frequency, TF over GST control) | 1.33 fold enrichment (6-mer frequency, TF over GST control) | 1.31 fold enrichment (6-mer frequency, TF over GST control) | 1.23 fold enrichment (6-mer frequency, TF over GST control) | 1.18 fold enrichment (6-mer frequency, TF over GST control) | 1.4 fold enrichment (6-mer frequency, TF over GST control)
ATTCAG | 1.02 fold enrichment (6-mer frequency, TF over GST control) | 1.11 fold enrichment (6-mer frequency, TF over GST control) | 1.17 fold enrichment (6-mer frequency, TF over GST control) | 1.14 fold enrichment (6-mer frequency, TF over GST control) | 1.09 fold enrichment (6-mer frequency, TF over GST control) | 1.1 fold enrichment (6-mer frequency, TF over GST control) | 1.16 fold enrichment (6-mer frequency, TF over GST control) | 1.02 fold enrichment (6-mer frequency, TF over GST control) | 1.16 fold enrichment (6-mer frequency, TF over GST control)
CAACTC | 1.37 fold enrichment (6-mer frequency, TF over GST control) | 1.23 fold enrichment (6-mer frequency, TF over GST control) | 1.3 fold enrichment (6-mer frequency, TF over GST control) | 1.28 fold enrichment (6-mer frequency, TF over GST control) | 1.34 fold enrichment (6-mer frequency, TF over GST control) | 1.19 fold enrichment (6-mer frequency, TF over GST control) | 1.31 fold enrichment (6-mer frequency, TF over GST control) | 1.22 fold enrichment (6-mer frequency, TF over GST control) | 1.3 fold enrichment (6-mer frequency, TF over GST control)
